Structures can show the parent of a compound that is named as a salt. ± gives the standard deviation.
Tests used:
Jurkat [1] = experiment: mean cell size (FSC-A) relative to DMSO control (fraction of control); higher = larger cells; settings: 48 h
In short: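 Jurkat cells seeded at 600 cells/µl were incubated 1 h, then exposed for 48h to the Enzo Screen-Well FDA Approved Drug Library v2.0 at 25µM in 0.9% (v/v) final DMSO. Drugs that cut counts below 20% of controls were diluted 10-fold and retested, down to 25nM. Cell count and mean cell size (forward scatter area) were read on an Accuri C6 flow cytometer, relative to solvent-only controls. Plates held 6-12 controls; values are means of 3 biological replicates.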

Jurkat [2] = experiment: cell count relative to DMSO control (fraction of control); higher = more cells (less growth inhibition); settings: 48 h

SMILES | mean cell size (Jurkat [1]) | cell count (Jurkat [2])
C[C@]12CCC(=O)C=C1CC[C@@H]1[C@@H]2[C@@H](O)C[C@@]2(C)[C@H]1CC[C@]2(O)C(=O)CO [Hydrocortisone] (concentration: 25 µM) | 0.9165 ± 0.0081 | 0.72 ± 0.092
CC(=O)N1CCN(c2ccc(OCC3COC(Cn4ccnc4)(c4ccc(Cl)cc4Cl)O3)cc2)CC1 (stereo not drawn) [Ketoconazole] (concentration: 25 µM) | 0.84 ± 0.013 | 0.564 ± 0.035
CC(C)NCC(O)COc1cccc2ccccc12 (stereo not drawn) [Propranolol·HCl] (concentration: 25 µM) | 1.04 ± 0.061 | 0.633 ± 0.015
CCCCCN(C)CCC(O)(P(=O)(O)O)P(=O)(O)O [Ibandronate·Na Monohydrate] (concentration: 25 µM) | 0.941 ± 0.063 | 0.298 ± 0.14
Cc1ccc(/C(=C\CN2CCCC2)c2cccc(/C=C/C(=O)O)n2)cc1 [Acrivastine] (concentration: 5 µM) | 1.06 ± 0.052 | 0.976 ± 0.12
CCCCCCCCCCCCCCCC(=O)O[C@@H]1[C@@H](O)[C@@H](O)[C@@H]([C@H](NC(=O)[C@@H]2C[C@@H](CCC)CN2C)[C@H](C)Cl)O[C@@H]1SC [Clindamycin Palmitate·HCl] (concentration: 25 µM) | 1 ± 0.044 | 0.725 ± 0.025
CCC(=O)O[C@]1(C(=O)SCF)[C@H](C)C[C@H]2[C@@H]3C[C@H](F)C4=CC(=O)C=C[C@]4(C)[C@@]3(F)[C@@H](O)C[C@@]21C [Fluticasone Propionate] (concentration: 25 µM) | 0.967 ± 0.015 | 1.06 ± 0.053
CCC1=C[C@@H]2CN(C1)Cc1c([nH]c3ccccc13)[C@@](C(=O)OC)(c1cc3c(cc1OC)N(C)[C@H]1[C@@](O)(C(=O)OC)[C@H](OC(C)=O)[C@]4(CC)C=CCN5CC[C@]31[C@@H]54)C2 [Vinorelbine] (concentration: 250 nM) | 0.941 ± 0.031 | 0.559 ± 0.048
NC[C@@H]1O[C@H](O[C@H]2[C@@H](O)[C@H](O[C@@H]3[C@@H](O)[C@H](N)C[C@H](N)[C@H]3O[C@H]3O[C@H](CO)[C@@H](O)[C@H](O)[C@H]3N)O[C@@H]2CO)[C@H](N)[C@@H](O)[C@@H]1O [Paromomycin Sulfate] (concentration: 25 µM) | 0.949 ± 0.012 | 0.773 ± 0.041
O=P(O)(O)C(Sc1ccc(Cl)cc1)P(=O)(O)O [Tiludronate Disodium] (concentration: 25 µM) | 0.961 ± 0.06 | 0.663 ± 0.15
O=S(=O)(O)CCS [Mesna] (concentration: 25 µM) | 1.06 ± 0.026 | 0.769 ± 0.16
CCCCc1ncc(/C=C(\Cc2cccs2)C(=O)O)n1Cc1ccc(C(=O)O)cc1 [Eprosartan Mesylate] (concentration: 25 µM) | 1.01 ± 0.06 | 0.864 ± 0.071
Cc1cccc(C)c1NC(=O)C1CCCCN1C (stereo not drawn) [Mepivacaine·HCl] (concentration: 25 µM) | 0.91 ± 0.035 | 1.31 ± 0.14
C[C@]12CCC(=O)C=C1[C@@H]1C[C@@H]1[C@H]1[C@@H]3[C@@H]4C[C@@H]4[C@@]4(CCC(=O)O4)[C@@]3(C)CC[C@@H]12 [Drospirenone] (concentration: 25 µM) | 0.962 ± 0.03 | 0.692 ± 0.11
C[C@]12CC[C@@H]3c4ccc(O)cc4CC[C@H]3[C@@H]1CCC2=O [Estrone] (concentration: 25 µM) | 0.963 ± 0.033 | 0.842 ± 0.094
CC1(C)O[C@@H]2C[C@H]3[C@@H]4CCC5=CC(=O)C=C[C@]5(C)[C@@]4(F)[C@@H](O)C[C@]3(C)[C@]2(C(=O)CO)O1 [Triamcinolone Acetonide] (concentration: 25 µM) | 0.997 ± 0.039 | 0.789 ± 0.084
CC(C(=O)O)c1ccc(-c2ccccc2)c(F)c1 (stereo not drawn) [Flurbiprofen] (concentration: 25 µM) | 0.974 ± 0.032 | 0.881 ± 0.083
Nc1ccc(C(=O)O)c(O)c1 [4-Aminosalicylic Acid] (concentration: 25 µM) | 0.914 ± 0.016 | 0.844 ± 0.14
COc1c(C)c2c(c(O)c1C/C=C(\C)CCC(=O)OCCN1CCOCC1)C(=O)OC2 [Mycophenolate Mofetil] (concentration: 25 µM) | 0.892 ± 0.0081 | 0.203 ± 0.039
Cc1cn([C@@H]2C[C@@H](O)[C@H](CO)O2)c(=O)[nH]c1=O [Telbivudine] (concentration: 25 µM) | 0.927 ± 0.037 | 1.04 ± 0.17
CC(C)NCC(O)c1ccc(NS(C)(=O)=O)cc1 (stereo not drawn) [Sotalol·HCl] (concentration: 25 µM) | 0.893 ± 0.059 | 0.268 ± 0.17
CCN(CC)CC(=O)Nc1c(C)cccc1C [Lidocaine·HCl·H2O] (concentration: 25 µM) | 1.01 ± 0.033 | 1.03 ± 0.14
Oc1c(Cl)cc(Cl)c(Cl)c1Cc1c(O)c(Cl)cc(Cl)c1Cl [Hexachlorophene] (concentration: 2.5 µM) | 0.904 ± 0.016 | 0.433 ± 0.035
CCCN1CCCC[C@H]1C(=O)Nc1c(C)cccc1C [Ropivacaine·HCl Monohydrate] (concentration: 25 µM) | 0.978 ± 0.014 | 0.995 ± 0.057
CN(C)CCCN1c2ccccc2CCc2ccccc21 [Imipramine·HCl] (concentration: 25 µM) | 0.952 ± 0.045 | 0.525 ± 0.16

SMILES | mean cell size (Jurkat [1]) | cell count (Jurkat [2])
CC(C)c1nc(CN(C)C(=O)N[C@H](C(=O)N[C@@H](Cc2ccccc2)C[C@H](O)[C@H](Cc2ccccc2)NC(=O)OCc2cncs2)C(C)C)cs1 [Ritonavir] (concentration: 25 µM) | 0.999 ± 0.079 | 0.564 ± 0.14
C[C@@H](O[C@H]1OCCN(Cc2n[nH]c(=O)[nH]2)[C@H]1c1ccc(F)cc1)c1cc(C(F)(F)F)cc(C(F)(F)F)c1 [Aprepitant] (concentration: 2.5 µM) | 1.08 ± 0.022 | 0.651 ± 0.024
Nc1ccn([C@@H]2O[C@H](CO)[C@@H](O)[C@@H]2O)c(=O)n1 [Cytarabine] (concentration: 25 nM) | 1.18 ± 0.05 | 0.297 ± 0.088
NC(=O)c1cn(Cc2c(F)cccc2F)nn1 [Rufinamide] (concentration: 25 µM) | 0.968 ± 0.042 | 0.803 ± 0.055
C[C@H](CCC(=O)O)[C@H]1CC[C@H]2[C@@H]3[C@@H](O)C[C@@H]4C[C@H](O)CC[C@]4(C)[C@H]3CC[C@]12C [Ursodiol] (concentration: 25 µM) | 1.01 ± 0.031 | 0.718 ± 0.096
COc1c2occc2cc2ccc(=O)oc12 [Methoxsalen (Xanthotoxin)] (concentration: 25 µM) | 1.04 ± 0.019 | 0.761 ± 0.14
CC(C)(C)NC[C@H](O)c1ccc(O)c(CO)c1 [Levalbuterol·HCl] (concentration: 25 µM) | 0.929 ± 0.03 | 1.14 ± 0.14
CN1CCN(C2=Nc3ccccc3Oc3ccc(Cl)cc32)CC1 [Loxapine Succinate] (concentration: 25 µM) | 0.908 ± 0.024 | 1.16 ± 0.1
COC(=O)CCc1ccc(OCC(O)CNC(C)C)cc1 (stereo not drawn) [Esmolol] (concentration: 25 µM) | 0.9278 ± 0.0077 | 1.08 ± 0.12
CC1(C)O[C@@H]2C[C@H]3[C@@H]4C[C@H](F)C5=CC(=O)C=C[C@]5(C)[C@@]4(F)[C@@H](O)C[C@]3(C)[C@]2(C(=O)CO)O1 [Fluocinolone Acetonide] (concentration: 25 µM) | 0.958 ± 0.037 | 0.55 ± 0.08
OC(Cn1cncn1)(Cn1cncn1)c1ccc(F)cc1F [Fluconazole] (concentration: 25 µM) | 0.969 ± 0.054 | 0.325 ± 0.14
COc1cccc2c1C(=O)c1c(O)c3c(c(O)c1C2=O)C[C@@](O)(C(C)=O)C[C@@H]3O[C@H]1C[C@H](N)[C@H](O)[C@H](C)O1 [Daunorubicin·HCl] (concentration: 25 nM) | 1.04 ± 0.037 | 0.711 ± 0.11
CC(C)C[C@H](NC(=O)[C@@H](COC(C)(C)C)NC(=O)[C@H](Cc1ccc(O)cc1)NC(=O)[C@H](CO)NC(=O)[C@H](Cc1c[nH]c2ccccc12)NC(=O)[C@H](Cc1cnc[nH]1)NC(=O)[C@@H]1CCC(=O)N1)C(=O)N[C@@H](CCCNC(=N)N)C(=O)N1CCC[C@H]1C(=O)NNC(N)=O [Goserelin Acetate] (concentration: 25 µM) | 0.953 ± 0.045 | 1.044 ± 0.003
C[C@]12CC[C@@H]3c4ccc(O)cc4CC[C@H]3[C@@H]1CC[C@@H]2O [Estradiol] (concentration: 25 µM) | 0.892 ± 0.026 | 0.711 ± 0.1
Cc1ccccc1C(OCCN(C)C)c1ccccc1 (stereo not drawn) [Orphenadrine Citrate] (concentration: 25 µM) | 0.975 ± 0.056 | 0.742 ± 0.13
Cc1cn(-c2cc(NC(=O)c3ccc(C)c(Nc4nccc(-c5cccnc5)n4)c3)cc(C(F)(F)F)c2)cn1 [Nilotinib] (concentration: 25 µM) | 0.979 ± 0.037 | 0.762 ± 0.086
COc1ccccc1OCC(O)COC(N)=O (stereo not drawn) [Methocarbamol] (concentration: 25 µM) | 0.969 ± 0.057 | 0.715 ± 0.14
CC[C@@H](CO)NCCN[C@@H](CC)CO [Ethambutol Dihydrochloride] (concentration: 25 µM) | 1.02 ± 0.064 | 0.721 ± 0.18
C[C@H]1COc2c(N3CCN(C)CC3)c(F)cc3c(=O)c(C(=O)O)cn1c23 [Levofloxacin·HCl] (concentration: 25 µM) | 0.936 ± 0.022 | 0.904 ± 0.066
CN(C)CCC=C1c2ccccc2CCc2ccccc21 [Amitriptyline·HCl] (concentration: 25 µM) | 0.915 ± 0.037 | 0.798 ± 0.033
CC(C)Cc1ccc(C(C)C(=O)O)cc1 (stereo not drawn) [Ibuprofen] (concentration: 25 µM) | 0.955 ± 0.011 | 0.765 ± 0.077
OC(CCN1CCCCC1)(c1ccccc1)C1CC2C=CC1C2 (stereo not drawn) [Biperiden·HCl] (concentration: 25 µM) | 0.951 ± 0.055 | 0.654 ± 0.12
O=C(CCCN1CCC(O)(c2ccc(Cl)cc2)CC1)c1ccc(F)cc1 [Haloperidol] (concentration: 25 µM) | 1.04 ± 0.057 | 0.609 ± 0.16
O=C1NC(c2ccccc2)(c2ccccc2)C(=O)N1COP(=O)(O)O [Fosphenytoin·Na Pentahydrate] (concentration: 25 µM) | 0.887 ± 0.058 | 0.498 ± 0.074

— the supplement of paper PMC4709259
